From PubChem BioAssay AID1159580 (chemical genetic matrix, 2015)
Where “and” joins values, the source holds several entries; their conditions need not be identical. Equal entries are not always repeated. Hit rate of the full screen: of about 5,500 compounds, about 2,000 (36%) were called active. Another 18% or so got no clear call; they are omitted. Rule as the data show it: active = normalized growth mostly below about 0.91 (no sharp cut-off); inconclusive = no clear call, values can overlap the other calls; inactive = mostly above about 0.92. The list shows a part of the results.

Assay: chemical genetic growth profiling, strain panel (AID 1159580);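 also: tested at 20 µM; growth read once vehicle control cultures reached saturation at 30 °C; 1 = growth at the plate median or of vehicle wells; lower values mean less growth of the strain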
Details: S. cerevisiae deletion strains, growth OD

Measured: normalized growth

c1ccc(N=Nc2ccccc2)cc1
inactive: locus YAL021C, strain ccr4, active compounds read low 1.02 | locus YAL026C, strain drs2, active compounds read low 0.998 | locus YAL030W, strain snc1, active compounds read low 0.985 | locus YBL061C, strain skt5, active compounds read low 0.991 | locus YBR009C, strain hhf1, active compounds read low 0.985 | locus YBR021W, strain FUR4, active compounds read low 1.01 | locus YBR023C, strain chs3, active compounds read low 0.99 | locus YBR171W, strain sec66, active compounds read low 0.975 | locus YBR229C, strain ROT2, active compounds read low 1 | locus YBR231C, strain swc5, active compounds read low 0.984 | locus YBR279W, strain paf1, active compounds read low 0.985 | locus YCL011C, strain gbp2, active compounds read low 0.992 | locus YCL016C, strain dcc1, active compounds read low 0.982 | locus YCL029C, strain bik1, active compounds read low 1.03 | locus YCL061C, strain MRC1, active compounds read low 0.993 | locus YCL069W, strain vba3, active compounds read low 0.988 | locus YCR088W, strain abp1, active compounds read low 0.991 | locus YDL005C, strain med2, active compounds read low 0.977 | locus YDL035C, strain GPR1, active compounds read low 0.981 | locus YDL040C, strain nat1, active compounds read low 0.985 | locus YDL074C, strain BRE1, active compounds read low 0.942 | locus YDL101C, strain DUN1, active compounds read low 0.979 | locus YDL134C, strain PPH21, active compounds read low 0.968 | locus YDL185W, strain tfp1, active compounds read low 1.01 | locus YDL192W, strain arf1, active compounds read low 1.03 | locus YDR001C, strain nth1, active compounds read low 0.987 | locus YDR069C, strain doa4, active compounds read low 0.995 | locus YDR101C, strain arx1, active compounds read low 1.02 | locus YDR137W, strain rgp1, active compounds read low 0.911 | locus YDR150W, strain NUM1, active compounds read low 1 | locus YDR159W, strain sac3, active compounds read low 1.01 | locus YDR162C, strain NBP2, active compounds read low 1.01 | locus YDR195W, strain ref2 0.994 | locus YDR297W, strain sur2, active compounds read low 0.987 | locus YDR318W, strain mcm21, active compounds read low 1.02 | locus YDR334W, strain swr1, active compounds read low 0.989 | locus YDR335W, strain msn5, active compounds read low 0.972 | locus YDR388W, active compounds read low 1.03 | locus YDR392W, strain spt3, active compounds read low 0.992 | locus YDR502C, strain sam2, active compounds read low 1.02 | locus YEL003W, strain gim4, active compounds read low 0.996 | locus YEL037C, strain rad23, active compounds read low 0.988 | locus YEL061C, strain CIN8 (second series), active compounds read low 0.976 | locus YEL061C, strain CIN8, active compounds read low 1 | locus YER015W, strain faa2, active compounds read low 0.996 | locus YER016W, strain bim1, active compounds read low 0.992 | locus YER110C, active compounds read low 1.03 | locus YER111C, strain swi4, active compounds read low 0.987 | locus YER155C, strain BEM2 (second series), active compounds read low 0.906 | locus YER155C, strain BEM2, active compounds read low 1.01 | locus YER167W, strain BCK2, active compounds read low 0.998 | locus YFR010W, strain ubp6, active compounds read low 0.99 | locus YGL078C, strain dbp3, active compounds read low 1.02 | locus YGL086W, strain mad1, active compounds read low 1.01 | locus YGL167C, strain pmr1, active compounds read low 0.992 | locus YGL173C, strain kem1, active compounds read low 0.993 | locus YGL227W, strain vid30, active compounds read low 0.992 | locus YGL240W, strain doc1, active compounds read low 0.975 | locus YGL248W, strain PDE1, active compounds read low 0.982 | locus YGL253W, strain hxk2, active compounds read low 0.996 | locus YGR078C, strain PAC10, active compounds read low 0.939 | locus YGR135W, strain pre9, active compounds read low 1.02 | locus YGR229C, strain SMI1, active compounds read low 0.966 | locus YGR252W, strain gcn5, active compounds read low 0.999 | locus YHR013C, strain ard1, active compounds read low 1.07 | locus YHR027C, strain rpn1, active compounds read low 0.987 | locus YHR030C, strain SLT2, active compounds read low 1.01 and 0.972 | locus YHR079C, strain IRE1 (second series), active compounds read low 1.02 | locus YHR079C, strain IRE1, active compounds read low 0.967 | locus YHR094C, strain hxt1, active compounds read low 1.03 | locus YHR129C, strain ARP1, active compounds read low 1 | locus YHR142W, strain chs7, active compounds read low 1.01 | locus YHR200W, strain rpn10, active compounds read low 1.03 | locus YIL066C, strain RNR3, active compounds read low 0.986 | locus YIL073C, strain SPO22, active compounds read low 1.08 | locus YIL125W, strain kgd1, active compounds read low 1.01 | locus YIR030C, strain dcg1, active compounds read low 1.04 | locus YJL092W, strain hpr5, active compounds read low 0.976 | locus YJL095W, strain BCK1 (second series), active compounds read low 0.979 | locus YJL095W, strain BCK1, active compounds read low 0.983 and 0.961 | locus YJL115W, strain asf1, active compounds read low 0.989 | locus YJL129C, strain trk1, active compounds read low 0.969 | locus YJL134W, strain LCB3, active compounds read low 1.01 | locus YJL154C, strain vps35, active compounds read low 0.984 | locus YJL164C, strain tpk1, active compounds read low 0.996 | locus YJL166W, strain qcr8, active compounds read low 0.976 | locus YJL168C, strain set2, active compounds read low 1.02 | locus YJL187C, strain SWE1 (second series), active compounds read low 0.971 | locus YJR043C, strain POL32, active compounds read low 0.996
